# In PubChem BioAssay AID624404 (Broad Institute, 2012):
# About 710 (39%) of roughly 1,800 compounds were called active. Not shown: some 28% with an inconclusive outcome.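 Rule for the calls: active = luciferase signal rise whose fitted curve crosses a set activity limit at or below the top valid tested dose; inconclusive = flat fit with 30 to 70% rise, or poor fit; inactive = signal falling, flat within 30%, or crossing above top dose.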 These entries were drawn from the full list. Results with a measured potency or affinity are listed apart.
# Test: reporter signal increase, D54 LucT cells – cell-based, luminescence, cherry pick, counter-screen for N-linked glycosylation inhibitor project, dose response (AID 624404);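 note: 0% = median neutral control signal and 100% = twice that signal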
# Settings: D54 LucT luciferase reporter counterscreen, 24 h; series mostly up to 19.5 µM; activity increase (luciferase signal): at the top concentration
row,Compound,activity increase (luciferase signal)
1,O=C(NCCN1C(=O)S/C(=C\c2cccc(Cl)c2Cl)C1=O)C1=COCCO1,34.6% (inactive)
2,Cc1noc2ncnc(Sc3ccc(Cl)cc3)c12,-4.08% (inactive)
3,COC(=O)c1cc(=O)n(Cc2ccco2)c(=Nc2ccc(F)cc2)s1,8.46% (inactive)
4,CCn1c(=O)cc(C(=O)OC)sc1=Nc1ccc(F)c(F)c1,10.2% (inactive)
5,CCN(CC(=O)Nc1ccccc1OC)CC(=O)Nc1ccccc1-c1ccccc1,67.6% (inactive)
6,CCCc1cc(C(=O)N/N=C/c2ccc(C)o2)c2ccccc2n1,2.39% (inactive)
7,COc1ccc(C(=O)NCCN(C)C)c2nc3ccccc3cc12,34% (inactive)
8,O=C(/C=C/c1ccc(-c2ccccc2[N+](=O)[O-])o1)c1ccc(Br)cc1,23.2% (inactive)
9,N#Cc1cc2[nH]c3ccccc3c2[n+](-c2ccc([N+](=O)[O-])cc2)c1N,4.59% (inactive)
10,Cn1cnc([N+](=O)[O-])c1Sc1nc2ccccc2[nH]1,-2.72% (inactive)
11,CCN(CC)CCNc1ccc(CO)c2oc3ccccc3c(=O)c12,30.6% (inactive)
12,CCn1c(=O)c2cc(C(=O)NCCN(C)C)sc2c2ccccc21,29.2% (inactive)
13,CCN(CC)CCNc1ccc(CO)c2oc3cc(Cl)ccc3c(=O)c12,19.5% (inactive)
14,Cn1nc(C(F)(F)F)c(/C=N/OC(=O)c2ccccc2Cl)c1SCc1ccc(Cl)cc1,-3.74% (inactive)
15,CCCCc1ccc(N/C(N)=N/c2nc(C)cc(C)n2)cc1,-16.7% (inactive)
16,Cc1cc(C)nc(/N=C(\N)Nc2ccc(OCCC(C)C)cc2)n1,-50.5% (inactive)
17,CC1CN(C(=O)/C=C/c2ccc([N+](=O)[O-])s2)CC(C)O1 (centres undefined),2.29% (inactive)
18,O=C(/C=C/c1ccc([N+](=O)[O-])s1)N1CCCCC1,-39.5% (inactive)
19,COc1ccc(C=C(c2nc3ccccc3s2)c2nc3ccccc3s2)cc1O,-30.8% (inactive)
20,Cc1c(-c2cccc(Cl)c2)nc2ccccc2c1C(=O)OC/C(O)=C(\C#N)c1nc2ccccc2[nH]1,40.5% (inactive)
21,COCC(=O)OC/C(O)=C(\C#N)c1nc2ccccc2[nH]1,-10.2% (inactive)
22,COc1ccc(NC(=O)C2Cc3c(-c4ccc5c(c4)OCO5)ccnc3O2)cc1 (centres undefined),38.2% (inactive)
23,COc1ccc(CCCNC(=O)C2Cc3c(-c4cccc(C(C)=O)c4)ccnc3O2)cc1 (centres undefined),44.8% (inactive)
24,CS(=O)(=O)Nc1cccc(NC(=O)C2Cc3c(-c4ccccc4)ccnc3O2)c1 (centres undefined),-27.7% (inactive)
25,CC(=O)Nc1cccc(-c2ccnc3c2CC(C(=O)NCc2ccco2)O3)c1 (centres undefined),12.1% (inactive)
26,COc1ccc(NC(=O)C2Cc3c(-c4cccc(C(C)=O)c4)ccnc3O2)cn1 (centres undefined),50.2% (inactive)
27,COc1ccc(Nc2cc(C)nc3ccc(OC)cc23)cc1,1.85% (inactive)
28,COc1ccc2nc(C)cc(Nc3ccc(N4CCOCC4)cc3)c2c1,24.5% (inactive)
29,CN(C1=C(NC(=O)c2ccc(Cl)cc2)C(=O)c2ccccc2C1=O)c1ccccc1,-0.769% (inactive)
